Experimental data from the supplement of paper PMC6555819.

Columns and labels:
Assay in all cases: PBM binding z-score (relative to random genomic background probes); higher = stronger binding; sequences stand for … in GC…GCGATTGACAGCGTAGAATGAAGG
[1] = tested on: PPARg:RXRa DBDmut IVT, anti-RXR (DBD mutation: RXRa K156A/R161A, NR concentration 270 nM, RXRa partner concentration 90 nM)
Outline: (§1)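 For binding z-scores, the reference was random background probes on custom Agilent 4×180K protein-binding microarrays. These arrays were incubated 1 h with ligand-free nuclear receptor dimers in PBS pH 7.4, 2% milk, 0.02% Triton X-100, 1 mM DTT, 0.2 mg/mL BSA and 0.4 mg/ml salmon testes DNA. Fluorescence was scanned after antibody detection of each partner (one per run) and regression-normalized.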

[2] = tested on: PPARg:RXRa IVT, anti-PPARg (NR concentration 270 nM, RXRa partner concentration 90 nM)
Outline: as §1

[3] = tested on: PPARg DBDmut:RXRa IVT, anti-PPARg (DBD mutation: PPARg1 K132A/R137A, NR concentration 270 nM, RXRa partner concentration 90 nM)
Outline: as §1

[4] = tested on: PPARg DBDmut IVT, anti-PPARg (DBD mutation: PPARg1 K132A/R137A, NR concentration 270 nM)
Outline: as §1

[5] = tested on: PPARg homodimer (NR concentration 180 nM)
Outline: as §1

[6] = tested on: PXR:RXRa (NR concentration 270 nM, RXRa partner concentration 90 nM)
Outline: as §1

[7] = tested on: PXR homodimer (NR concentration 270 nM)
Outline: as §1

[8] = tested on: RARa:RXR (NR concentration 270 nM, RXRa partner concentration 90 nM)
Outline: as §1

[9] = tested on: RARa homodimer (NR concentration 270 nM)
Outline: as §1

[10] = tested on: RARb:RXRa (NR concentration 270 nM, RXRa partner concentration 90 nM)
Outline: as §1

[11] = tested on: RARb homodimer (NR concentration 270 nM)
Outline: as §1

[12] = tested on: RARg:RXRa (NR concentration 270 nM, RXRa partner concentration 90 nM)
Outline: as §1

[13] = tested on: RARg homodimer (NR concentration 270 nM)
Outline: as §1

[14] = tested on: RXRa DBDmut IVT, anti-RXR (DBD mutation: RXRa K156A/R161A, NR concentration 90 nM)
Outline: as §1

[15] = tested on: RXRa homodimer (NR concentration 180 nM)
Outline: as §1

[16] = tested on: THRa:RXRa (NR concentration 90 nM, RXRa partner concentration 90 nM)
Outline: as §1

[17] = tested on: THRa homodimer (NR concentration 90 nM)
Outline: as §1

[18] = tested on: VDR:RXRa (NR concentration 270 nM, RXRa partner concentration 90 nM)
Outline: as §1

[19] = tested on: VDR homodimer (NR concentration 270 nM)
Outline: as §1

Sequence	PBM binding z-score [1]	PBM binding z-score [2]	PBM binding z-score [3]	PBM binding z-score [4]	PBM binding z-score [5]	PBM binding z-score [6]	PBM binding z-score [7]	PBM binding z-score [8]	PBM binding z-score [9]	PBM binding z-score [10]	PBM binding z-score [11]	PBM binding z-score [12]	PBM binding z-score [13]	PBM binding z-score [14]	PBM binding z-score [15]	PBM binding z-score [16]	PBM binding z-score [17]	PBM binding z-score [18]	PBM binding z-score [19]
CCTACTGGGCCAAAACGGTCATTGATGCCGATAA	2.93	2.65	0.0613	0.25	0.299	-0.497	-0.344	-0.365	-0.523	0.875	1.39	0.276	0.635	-0.682	-0.274	-0.206	-0.538	-0.116	-0.184
ACTAGAAGGCCAAGGGTCACTCAAGATTAGTCCG	0.756	3.55	0.734	-0.0604	5	3.73	0.235	5.15	1.18	3.92	3.97	4.79	4.33	0.883	4.57	2.87	0.528	3.26	1.92
CAAAGTAGGTCACCGGAAGGTCAAAGTCCGCATG	8.84	9.1	4.14	2.62	6.69	6.22	1.73	7.55	2.1	5.39	5.78	8.47	7.72	1.72	7.28	4.35	2.03	6.18	3.66
CCTACTGGGCCACGAAAGGTGATTGATTCAGTGA	5.14	5.37	-0.117	-0.709	0.352	0.0244	-0.433	0.698	-0.285	0.929	1.02	0.589	0.505	-0.663	0.207	1.41	-0.377	-0.281	-0.289
ACTTACGGGTCAACGAAGTTATAGCACGCGTATA	2.94	3.94	2.05	3.18	2.32	3.73	0.0102	4.15	0.443	4.15	3.02	5.31	4.65	1.66	5.31	2.78	-0.0625	4.19	0.948
GATACAGGGTCAAGGCCAGAGTACGCGTATTGAT	2.82	3.95	1.08	0.22	1.95	3.88	0.227	4.46	0.587	4.44	3.46	5.41	4.92	2.66	5.69	3.52	1.35	4.28	2.91
TGAATGAGGTTTAAGATCAGGGAACGTGGCGTCG	-0.249	0.242	0.0033	-0.732	-0.165	-0.2	-0.311	-0.216	-0.194	0.0151	-0.403	0.0866	0.0198	-0.0681	0.388	0.0282	-0.624	-0.255	-0.231
ATCGAAAGGTCGACGAGGTGAGAATACACCGTTT	0.716	2.39	0.449	1.17	2.15	3.29	0.612	4.11	0.753	4.1	3.04	4.56	4.16	1.15	4.87	4.05	0.736	5.52	0.942
AGAATGAGGTTAACAAAGATCAGGGAAACGCTTG	3.76	3.12	0.964	0.512	0.76	1.72	0.159	2.07	1.01	2.01	0.892	2.1	1.73	1.27	2.69	2.57	0.682	1.71	0.0806
ATCGAAAGGTCGTGACGTGAGTATACAGAAAGGC	-0.00761	1.68	1.56	0.662	1.61	2.98	0.0582	3.7	0.369	3.74	2.18	4.37	3.53	0.904	4.94	2.15	-0.269	3.03	0.662
ACTCGGGGGACAAAGGTCAGAGCTACGCCAGTGA	2.49	5.75	7.4	7.53	5.43	5.36	1.26	6.35	2.37	4.91	4.56	7.2	6.12	2.06	6.34	3.82	1.07	4.66	1.81
CACACTAGGTCAAAGGTCAAAGTCGAGCCAACCA	8.09	8.84	5.62	4.09	7.33	7.4	2.74	9.26	4.38	5.87	5.42	9.01	7.38	3.45	10.4	4.85	2.4	6.85	4.12
ATATGTAGGTTATCGGGTCATTCATTTTGCGCAT	7.75	7.84	5.27	4.21	4.1	3.39	1.23	3.75	2.1	2.43	3.18	3.28	2.49	1.65	3.49	3.53	2.79	–	3
CTAACTAGGTCACGAAAGGTCAAAGTCGAATGAC	8.88	9.03	2.32	2.06	5.96	6.97	3.14	7.47	2.75	5.6	5.7	7.92	8.55	2.56	8.14	5.08	2.55	–	3.54
